# Results published in PubChem BioAssay (NCATS).
# “And” between values parts separate entries of the source, which are not always exact repeats. Equal values may be shown once. Records with an inconclusive call do not appear. Entries that show only a call come without a potency. The source made the active and inactive calls. Unless noted, the call rests on the fitted dose curve.
# What was measured:
# [1] = target: Cytochrome P450 2C9 (Homo sapiens) (UniProt P11712); experiment: Cytochrome P450 family 2 subfamily C member 9 (CYP2C9) small molecule antagonists: luciferase biochemical (cell-free) qHTS assay (AID 1645842; active means well fitted curve in the direction sought with a large enough effect in the repeat runs; an effect the other way counts as inactive or inconclusive; further: nearly all actives have a fitted effect of over 55% in size; further: potency means the concentration at half of the fitted maximal effect)
# In short: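 Luminescence, after 20 min with luciferin detection reagent, reflected CYP2C9 turnover during a 1 h NADPH-driven reaction at 37C. Enzyme-substrate mix contained 0.4% bovine serum albumin and was preincubated with compound 10 min at room temperature.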
# [2] = Primary qHTS for inhibitors of nuclear receptor binding SET domain protein 2 (NSD2) in an isogenic RCH-ACV NSD2 p.E1099K mutant (9B) (AID 1645876; active means well fitted curve in the direction sought with a large enough effect; an effect the other way counts as inactive or inconclusive; further: nearly all actives have a fitted effect of over 70% in size; further: potency means the concentration at half of the fitted maximal effect)
# [3] = Cytotoxicity counterscreen for inhibitors of SARS-CoV-2 cell entry (AID 1645845); details: outcome: dose series up to 57.1 µM unless noted; further: nearly all actives have a fitted effect of over 50% in size
# In short: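 HEK293-ACE2 cells (Expi293F stably expressing human ACE2) seeded overnight, then compound for 1 h plus 48 h at 37C. Viability as ATP content by luminescence; normalized to wells with cells and media-only wells.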
# [4] = Primary qHTS to identify inhibitors of SARS-CoV-2 cell entry (AID 1645846); details: activity change, negative = inhibition: at 57.1 µM (top of the series) unless noted; further: nearly all actives have a fitted effect of over 45% in size; further: potency means the concentration at half of the fitted maximal effect
# In short: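 HEK293-ACE2 (Expi293F, stable hACE2), 1500 cells/well, o/n 37C; cpd 23 nL pin, 1 h; MLV-PP w/ SARS-CoV-2-S (Wuhan-Hu-1, Δ19 C-term); 48 h 37C; Bright-Glo luminescence; normalized vs S-PP and bald PP.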
# [5] = Primary qHTS for inhibitors of nuclear receptor binding SET domain protein 2 (NSD2) in an RCH-ACV wild type WT cells (2C) (AID 1645877; active means well fitted curve in the direction sought with a large enough effect; an effect the other way counts as inactive or inconclusive; further: nearly all actives have a fitted effect of over 70% in size; further: potency means the concentration at half of the fitted maximal effect)
# [6] = Confirmatory qHTS to identify inhibitors of SARS-CoV-2 cell entry (AID 1645844); details: SARS-CoV-2 pseudotyped particle cell entry, luciferase; further: potency means the concentration at half of the fitted maximal effect; nearly all actives have a fitted effect of over 45% in size
# In short: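 HEK293-ACE2 cells were pretreated 1 h with compound, then infected with MLV-based pseudoparticles bearing C-terminally truncated Wuhan-Hu-1 spike for 48 h at 37C; luciferase luminescence normalized to spike PP and bald PP wells.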
# [7] = VSVG counterscreen qHTS to identify inhibitors of SARS-CoV-2 cell entry (AID 1645847); details: VSV-G pseudotyped particle entry, luciferase; further: potency means the concentration at half of the fitted maximal effect; nearly all actives have a fitted effect of over 65% in size
# In short: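 Expi293F/hACE2 cells, overnight plating; cpd 1 h, 37C/5% CO2; + VSV-G PP (MLV pseudotyping), 48 h; supernatant removed, Bright-Glo luciferase read. Norm: VSV-G PP and bald PP wells.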
# Papain (Carica papaya) = Papain (Carica papaya) (UniProt P00784); experiment: Primary qHTS assay for inhibitors of the protease papain (AID 1645873; active means well fitted curve in the direction sought with a large enough effect; an effect the other way counts as inactive or inconclusive;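 further: papain turnover of Z-FR-AMC read as the AMC fluorescence gain over 10 min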)
# Chain of Papain (Carica papaya) (P00784 whole entry, looked up): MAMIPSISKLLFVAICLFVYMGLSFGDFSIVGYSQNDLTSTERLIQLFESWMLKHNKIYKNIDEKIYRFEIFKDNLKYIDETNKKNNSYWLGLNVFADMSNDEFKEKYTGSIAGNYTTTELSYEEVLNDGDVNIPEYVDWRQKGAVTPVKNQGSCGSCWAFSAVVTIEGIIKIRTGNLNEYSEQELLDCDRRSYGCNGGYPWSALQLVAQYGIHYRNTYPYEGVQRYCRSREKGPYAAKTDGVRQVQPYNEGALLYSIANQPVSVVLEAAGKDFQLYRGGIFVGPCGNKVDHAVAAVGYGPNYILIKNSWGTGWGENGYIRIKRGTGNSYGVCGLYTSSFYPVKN
# Chain of Cytochrome P450 2C9 (Homo sapiens) (P11712 whole entry, looked up): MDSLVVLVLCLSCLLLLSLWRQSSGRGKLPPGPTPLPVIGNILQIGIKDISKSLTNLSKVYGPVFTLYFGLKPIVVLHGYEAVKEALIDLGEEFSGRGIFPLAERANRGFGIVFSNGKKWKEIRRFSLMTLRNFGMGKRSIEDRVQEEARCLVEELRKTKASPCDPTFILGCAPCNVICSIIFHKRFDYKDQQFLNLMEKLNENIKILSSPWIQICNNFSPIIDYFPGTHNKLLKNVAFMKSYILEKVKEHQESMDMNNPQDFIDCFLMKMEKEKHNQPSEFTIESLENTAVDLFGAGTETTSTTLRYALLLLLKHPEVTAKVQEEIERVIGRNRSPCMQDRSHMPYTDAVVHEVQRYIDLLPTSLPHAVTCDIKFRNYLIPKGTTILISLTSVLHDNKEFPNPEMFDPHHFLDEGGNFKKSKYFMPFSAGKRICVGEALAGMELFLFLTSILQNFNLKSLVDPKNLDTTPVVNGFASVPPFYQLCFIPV
smiles,measurement,setting,value
COc1ccccc1CN[C@H]1C2CCN(CC2)[C@H]1C(c1ccccc1)c1ccccc1,Potency,[1],inactive
same,Potency,[2],inactive
C[C@@H](CO)NC(=O)[C@@H]1C=C2c3cccc4[nH]cc(c34)C[C@H]2N(C)C1,outcome,[3],inactive
CN1[C@H]2CC[C@@H]1[C@@H](C(=O)O)[C@@H](OC(=O)c1ccccc1)C2,outcome,[3],inactive
same,"activity change, negative = inhibition",[4],-21.7% [at 114 µM]
FC(F)OC(F)(F)C(F)Cl (stereo unspecified),outcome,[3],inactive
CCC1(CC)C(=O)NC(=O)N(C)C1=O,outcome,[3],inactive
CCCCCCC(=O)O[C@H]1CC[C@H]2[C@@H]3CC[C@H]4CC(=O)C=C(C)[C@]4(C)[C@H]3CC[C@]12C,outcome,[3],inactive
same,"activity change, negative = inhibition",[4],-7.93%
CC(C)CCC(=O)O[C@H]1CC[C@H]2[C@@H]3CCC4=CC(=O)CC[C@]4(C)[C@H]3CC[C@]12C,outcome,[3],inactive
same,"activity change, negative = inhibition",[4],-25.5%
CCC1C(C)=NN=C(c2ccc(OC)c(OC)c2)c2cc(OC)c(OC)cc21 (stereo unspecified),outcome,[3],inactive
same,Potency,[4],inactive
CC(=O)O[C@H]1CC[C@H]2[C@@H]3CCC4=CC(=O)CCC4=C3C=C[C@]12C,outcome,[3],inactive
same,"activity change, negative = inhibition",[4],-33.2%
C[C@@H]([C@H](O)c1ccccc1)N(C)C,outcome,[3],inactive
same,"activity change, negative = inhibition",[4],-34.9%
O=[N+]([O-])c1cc(I)c(O)c(I)c1,outcome,[3],inactive
C[C@]12CCC(=O)C=C1C=C[C@@H]1[C@@H]2CC[C@@]2(C)[C@H]1CC[C@@]2(O)CCC(=O)O,outcome,[3],inactive
Cn1sc(Cl)cc1=O,outcome,[3],inactive
same,"activity change, negative = inhibition",[4],-5.28%
O=C/C=C/c1ccccc1,outcome,[3],inactive
same,"activity change, negative = inhibition",[4],-22.2%
CC(C)CCON=O,outcome,[3],inactive
same,Potency,[4],inactive
O=S(=O)(O)c1cc(O)ccc1O,outcome,[3],inactive
same,"activity change, negative = inhibition",[4],-12.6%
CCCCC[C@@H](O)C1C(=O)OC(C)[C@H](O)/C=C/C=C/C=C/C=C/C=C(\C)C(O)C(O)C(O)C[C@H](O)C[C@H](O)C[C@H](O)C[C@H](O)C[C@@H]1O (stereo partly specified),outcome,[3],inactive
same,"activity change, negative = inhibition",[4],-29.9%
O=[N+]([O-])c1ccccc1,outcome,[3],inactive
same,"activity change, negative = inhibition",[4],-19.1%
O=C(C[C@@H]1NCCC[C@H]1O)Cn1cnc2cc(Br)c(Cl)cc2c1=O,outcome,[3],inactive
CC1=C2C[C@H]3[C@@H](CC=C4C[C@@H](O)CC[C@@]43C)[C@@H]2CC[C@]12O[C@@H]1C[C@H](C)CN[C@H]1[C@H]2C,outcome,[3],inactive
same,Potency,[4],17.8 µM (active)
CCC(=O)O[C@@](Cc1ccccc1)(c1ccccc1)[C@@H](C)CN(C)C,outcome,[3],inactive
CCNC1(c2cccs2)CCCCC1=O (stereo unspecified),outcome,[3],inactive
Cc1c(Cl)cccc1S(=O)(=O)Nc1nc(CC(=O)N2CCN(C)CC2)cs1,Potency,[1],21.3 µM (active)
same,Potency,[2],inactive
same,Potency,[5],inactive
CC(N)Cc1ccc(O)cc1 (stereo unspecified),outcome,[3],inactive
CC[C@H](C)[C@H]1O[C@]2(C=C[C@@H]1C)C[C@@H]1C[C@@H](C/C=C(\C)[C@@H](O[C@H]3C[C@H](OC)[C@@H](O[C@H]4C[C@H](OC)[C@@H](O)[C@H](C)O4)[C@H](C)O3)[C@@H](C)/C=C/C=C3\CO[C@@H]4[C@H](O)C(C)=C[C@@H](C(=O)O1)[C@]34O)O2,Potency,[6],21.5 µM (active)
same,Potency,[4],10 µM (active)
same,Potency,[7],12.1 µM (active)
CCCC(=O)OC(C(Cl)(Cl)Cl)P(=O)(OC)OC (stereo unspecified),outcome,[3],inactive [at 114 µM]
O=C(O)C(Cl)(Cl)Cl,outcome,[3],inactive
same,"activity change, negative = inhibition",[4],-27.9%
C[C@]12CC[C@H](OS(=O)(=O)O)CC1=CC[C@@H]1[C@@H]2CC[C@]2(C)C(=O)CC[C@@H]12,outcome,[3],inactive
same,"activity change, negative = inhibition",[4],-5.13%
C=CC[C@]1(O)CC[C@H]2[C@@H]3CCC4=CCCC[C@@H]4[C@H]3CC[C@@]21C,outcome,[3],inactive
Cn1ncnc1COc1nn2c(-c3c(F)cccc3F)nnc2cc1C1CCC1,Potency,[1],6.74 µM (active)
same,Potency,[2],inactive
same,Potency,[5],inactive
O=C(OCCN1CCCCC1)C(O)(c1ccccc1)c1ccccc1,outcome,[3],inactive
same,"activity change, negative = inhibition",[4],-28.8%
Cc1ccccc1-n1c(CF)nc2ccc(N)cc2c1=O,outcome,[3],inactive
same,"activity change, negative = inhibition",[4],-3.31%
CCCCCCCCCC(=O)O[C@H]1CC[C@H]2[C@@H]3CCC4=CC(=O)CC[C@]4(C)[C@H]3CC[C@]12C,outcome,[3],inactive
same,"activity change, negative = inhibition",[4],-15.3%
C[N+]1(C)CCCCC1COC(=O)C(O)(c1ccccc1)c1ccccc1 (stereo unspecified),outcome,[3],inactive
same,"activity change, negative = inhibition",[4],-8.43%
CCN(CC)C(=O)N[C@H]1C[C@@H]2c3cccc4[nH]cc(c34)C[C@H]2N(C)C1,outcome,[3],inactive
c1ccc2sc(SNC3CCCCC3)nc2c1,outcome,[3],inactive
same,"activity change, negative = inhibition",[4],2.84% [at 114 µM]
CCOc1ccc2c3c1O[C@H]1[C@@H](O)C=C[C@H]4[C@@H](C2)N(C)CC[C@@]341,outcome,[3],inactive
CC(C)(O)[C@@H]1[C@H]2OC(=O)[C@@H]1[C@]1(O)C[C@H]3O[C@]34C(=O)O[C@H]2[C@]14C,outcome,[3],inactive
CC[N+](C)(CC)CCOC(=O)C(O)(c1ccccc1)c1ccccc1,outcome,[3],inactive
same,"activity change, negative = inhibition",[4],-7.01%
O=P(O)(O)C(Cl)(Cl)P(=O)(O)O,"activity change, negative = cytotoxicity",[3],3.8% [at 5.25 µM] (inactive)
same,"activity change, negative = inhibition",[4],-6.21% [at 5.25 µM]
Cc1o[nH]c(=O)c1CC(N)C(=O)O (stereo unspecified),Potency,Papain (Carica papaya),inactive
C[C@]12CC[C@H]3[C@@H](CCC4=C(O)C(=O)CC[C@@H]43)[C@@H]1CC[C@@H]2OC(=O)CCC1CCCC1,outcome,[3],inactive
same,"activity change, negative = inhibition",[4],-9.8%
C/C(=C\c1csc(C)n1)[C@@H]1C[C@@H]2O[C@]2(C)CCC[C@H](C)[C@H](O)[C@@H](C)C(=O)C(C)(C)[C@@H](O)CC(=O)O1,outcome,[3],inactive
same,"activity change, negative = inhibition",[4],-75.8% and -81.1%
same,Potency,[7],0.0341 µM (active)
same,Potency,[2],0.0066 µM (active)
same,Potency,[5],0.0059 µM (active)
COc1ccc2[nH]cc(CCN)c2c1,Potency,Papain (Carica papaya),inactive
C=CCN1C[C@@H](C)N([C@H](c2ccc(C(=O)N(CC)CC)cc2)c2cccc(OC)c2)C[C@@H]1C,Potency,Papain (Carica papaya),inactive
O=C1CC[C@@]2(O)C3Cc4ccc(O)c5c4C2(CCN3CC2CC2)[C@H]1O5 (stereo partly specified),Potency,Papain (Carica papaya),inactive
CCN1C[C@@]2(COC)C3[C@@H](OC)C4[C@@H]1C3([C@@H]1C[C@]3(O)[C@H](OC(=O)c5ccccc5)[C@@H]1[C@]4(OC(C)=O)[C@@H](O)[C@@H]3OC)[C@H](OC)C[C@H]2O,Potency,Papain (Carica papaya),inactive
